Assay outcomes as filed in PubChem BioAssay.
ELG1 DNA repair = inhibitors of ELG1-dependent DNA repair in HEK293T cells. 330,000 compounds, 2.3% hits. Potency, µM (highest dose often 46.1 µM), for inactives: top-dose activity change, negative = inhibition, most hits filed as inhibitors. AID 504467. HEK293T ELG1-luciferase reporter, luminescence, 16 h; DNA damage induced by 5-fluorouridine; note: % is set by controls: 0 for no effect and ±100 for the full control effect; nearly all actives have a fitted effect of over 55% in size
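Luminescence from the luciferase reporter, measured 30 min after ONE-Glo reagent at room temperature, was the read-out. Beforehand, 2,000 cells per well were exposed for 16 hr at 37 °C to 5-fluorouridine together with compound or vehicle.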
FLuc counter = inhibits or activates purified firefly luciferase, miR-21 counter-screen | P08659 | 360,000 compounds, 6.9% hits | AID 588342 | Potency, µM (top dose mostly 57.5 µM), for inactives: at the highest dose activity change, negative = inhibition, actives largely listed as inhibitors | purified FLuc, Km substrates, luminescence inhibition;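 note: plate controls were vehicle for no effect and reference inhibitor for full effect; nearly all actives have a fitted effect of over 55% in size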
Target sequence (P08659 whole entry, looked up): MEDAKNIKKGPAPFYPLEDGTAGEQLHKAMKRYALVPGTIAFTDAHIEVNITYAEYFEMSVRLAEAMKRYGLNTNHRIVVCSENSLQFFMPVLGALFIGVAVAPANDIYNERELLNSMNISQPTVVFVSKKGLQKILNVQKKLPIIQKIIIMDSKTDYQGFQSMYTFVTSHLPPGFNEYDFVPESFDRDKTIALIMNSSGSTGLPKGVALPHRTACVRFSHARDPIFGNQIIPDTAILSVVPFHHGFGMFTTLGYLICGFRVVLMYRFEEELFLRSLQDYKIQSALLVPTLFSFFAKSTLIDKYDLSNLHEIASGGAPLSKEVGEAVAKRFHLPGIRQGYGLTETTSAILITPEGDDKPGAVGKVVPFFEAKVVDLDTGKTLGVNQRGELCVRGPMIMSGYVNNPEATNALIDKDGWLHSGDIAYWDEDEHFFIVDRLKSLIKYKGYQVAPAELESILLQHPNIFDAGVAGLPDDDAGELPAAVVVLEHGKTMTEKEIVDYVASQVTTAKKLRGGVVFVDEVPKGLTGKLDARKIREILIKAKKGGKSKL
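Purified P. pyralis luciferase, 10 nM final, with Km-level 10 uM D-luciferin and 10 uM ATP in 50 mM Tris acetate pH 7.5, 10 mM Mg acetate, 0.01% Tween-20, 0.05% BSA; 6-point qHTS titration about 60 µM downward; luminescence read.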
ELG1 genotox = genotoxicity induction in ELG1-luciferase HEK293T cells | HEK293T ELG1-luciferase reporter, luminescence, 16 h | AID 504466 | Potency, µM (highest dose often 46 µM), for inactives: top-dose activity change, positive = activation, most hits filed as activators | 330,000 compounds, 1.3% hits; note: % of control where 0% means no effect; nearly all actives have a fitted effect of over 60% in size
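ELG1-luciferase HEK293T cells, 2,000/well; compound pinned in; 16 hr, 37 °C, 5% CO2; ONE-Glo, 30 min RT; luminescence on CCD imager.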
Rab9 promoter act = activators of Rab9 promoter; Potency, µM (highest dose often 9.22 µM), inactives show at the highest dose activation, negative = inhibition, actives largely listed as activators; Huh7 Rab9 promoter-luciferase reporter, luminescence, 24 h; 320,000 compounds, 2.8% hits; AID 485297; note: % of control where 0% means no effect; nearly all actives have a fitted effect of over 60% in size
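Rab9 promoter-driven luciferase in stably transfected Huh7 cells; 1500 cells/well rested 2 h, exposed to compound in DMSO for 24 h at 37 °C, 5% CO2. Luminescence read 10 min after adding luciferase reagent at ambient temperature.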
SMN2 splice enh = increases expression of the SMN2 splice variant. HEK293 SMN2-luciferase splicing reporter, luminescence, 30-36 h. Potency, µM (series often up to 46.1 µM), for the others: top-dose activity change, positive = activation, hits mostly activators. 210,000 compounds, 2.8% hits. AID 1458; note: % of control where 0% means no effect; nearly all actives have a fitted effect of over 55% in size
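qHTS luciferase splicing reporter: luminescence rises when SMN2 exon 7 is included in transfected HEK293 cells. Compound exposure lasted 30-36 h at 37C, with 4.5 mM final sodium butyrate as control, followed by a ONE-Glo read.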
NPC1 promoter act = NPC1 promoter activation; Potency, µM (titrated, usually from 9.22 µM), for the others: at the highest dose activation, usual class: activators; Huh7 NPC1 promoter luciferase reporter, 24 h; 320,000 compounds, 2.4% hits; note: % of control where 0% means no effect; nearly all actives have a fitted effect of over 60% in size
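Stably transfected Huh7 (NPC1 promoter→luciferase), 1500 cells/well in Opti-MEM + 10% FBS, 2 h settle, then compound 24 h at 37 °C. Luminescence after 10 min with Amplite reagent.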
Numbers without * were called inactive; u = inconclusive; x = no result shown; [ ] = remark or other dose. Hits are enriched below; roughly 9.4% of the tested compounds scored in any of these assays. Calls come from the whole dose curve; as a rule, active = well fitted curve in the direction sought with a large enough effect; inconclusive = small, poorly fitted or top-dose-only effect, or another doubt; inactive = no such curve, though single readings can be large; an effect the other way counts as inactive or inconclusive. Potency is the fitted concentration of half-maximal effect.

SMILES	ELG1 DNA repair	FLuc counter	ELG1 genotox	Rab9 promoter act	SMN2 splice enh	NPC1 promoter act
CCCOc1ccc(C2c3c(-c4ccccc4O)n[nH]c3C(=O)N2CCc2ccccc2)cc1OCC (centres undefined)	x	-1%	x	x	4%	x
CNc1nc(-c2ccc3c(c2)CCN3C(=O)c2ccccc2F)cs1	u	1.5µM*	u	0.56µM*	13µM*	1.6µM*
O=C(/C=C/c1ccc(Cl)c(Cl)c1)n1cccn1	1%	2.7µM*	2%	-1%	-5%	2%
Cc1cc(C)nc(NC(=NCCc2c[nH]c3ccccc23)NC(=O)c2ccco2)n1	12µM*	0%	-24%	-3%	-14%	9%
O=C1/C(=C\c2ccccc2)CCc2c1[nH]c1ccccc21	u	2.7µM*	1.5µM*	u	11µM*	u
O=C(NCCc1ccccc1)c1cnc2sccn2c1=O	u	17µM*	u	3.5µM*	13µM*	u
Cc1cccc2nc(CSCc3ccco3)cn12	u	7.6µM*	u	2.2µM*	11µM*	1.1µM*
COc1ccc(Cc2nc(C(=O)Nc3ccc(Cl)cc3)cs2)cc1	u	u	u	0%	-75%	-4%
Brc1ccc(N/N=C(/N=Nc2nn[nH]n2)c2ccccc2)cc1	u	19µM*	-2%	-41%	-117%	-31%
Oc1ccc(Cc2cc(Cl)cc(Cl)c2O)cc1Cl	x	x	x	x	-12%[9.22 µM]	x
CCCc1nn2cc(-c3ccc(C)c(C)c3)nc2s1	x	0.19µM*	x	x	1.3µM*	x
Cc1ccc(NC(=O)CSc2nnc(-c3ccncc3)o2)cc1	-3%	4%	-3%	7%	8%	2%
COc1ccc(Cl)cc1NC(=O)CN1C(=O)COc2ccc(S(=O)(=O)NC3CCCC3)cc21	x	1%	x	x	x	x
CC(=O)Nc1nc2nc(-c3ccccc3)cc(-c3ccccc3)n2n1	-26%	-16%	-3%	-5%	0%	1%
CC(C)NC(=O)C1=CC(c2ccc3c(c2)OCO3)=NS(=O)(=O)N1C	x	-14%	x	x	x	x
COc1ccccc1NC(=O)c1ccc(S(=O)(=O)N(C)c2ccccc2OC)cc1	u	x	-6%	x	x	x
COc1ccc(C(=O)NNC(=O)Cc2nc3ccccc3n2C)cc1	10%	x	-1%	x	x	x
Cc1ccc2oc(/N=C(\N)NC(=O)C(C)(C)C)nc2c1	u	0.076µM*	7%	-30%	x	-22%
N#C/C(=C\c1ccc(-c2ccccc2[N+](=O)[O-])o1)C(=O)Nc1nc(-c2cccs2)cs1	21µM*	-2%	-6%	-4%	-29%	-1%
Cc1ccc(Nc2nc(C)nc3c2oc2ccccc23)cc1	u	-22%	-6%	-4%	x	1%
CCOc1ccc(NS(=O)(=O)c2cc(NC(=O)c3ccc(C)cc3)ccc2Cl)cc1	6.5µM*	13µM*	-5%	-27%	-68%	-29%
CC(C)C1COC(c2cccc3ccccc23)=N1 (centres undefined)	u	2.1µM*	21µM*	0.79µM*	22µM*	3.2µM*
O=C(Oc1ccc(Cl)cc1)c1ccc2nccnc2c1	-8%	3.8µM*	3%	0%	1%	-2%
C=CCNC(=O)/C(C#N)=C/c1ccccc1Cl	u	u	8%	1%	-1%	-1%
O=C(Nc1nccs1)c1ccc(COc2ccc(F)cc2)o1	-26%	15µM*	3%	u	15%	u
CCOc1ccc2nc(NC(=O)C(CC)Sc3nc(C)cc(=O)[nH]3)sc2c1 (centres undefined)	u	24µM*	u	u	36%	28%
CCN(CC)S(=O)(=O)c1ccc2c(c1)N(CC(=O)Nc1cccc(C#N)c1)C(=O)CO2	x	6%	x	x	13%	x
